Test results reported in PubChem BioAssay AID1259318 (Sanford-Burnham Center for Chemical Genomics, 2017).
The campaign covered roughly 370,000 compounds. About 3,000 (0.81%) were called active.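 The calls were made as follows: active = activity above about 14% (limit read from the data; passing the limit was not always enough); inactive = the rest.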 Many of the other results were omitted from the sample, so actives are more common in it than they were.

These compounds were tested against Nuclear receptor subfamily 1 group D member 1 (Homo sapiens) (UniProt P20393) (assay: modulators of Rev-erb alpha DNA binding, primary screen, biochemical, FITC-DNA, fluorescence polarization, uHTS (AID 1259318;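 also: 0% = DMSO wells with 35 nM protein and 100% = DMSO wells with 750 nM protein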)). Conditions: Rev-erbα–FITC-DNA binding, 90 min, at 10 µM, hits give high values.
Chain of Nuclear receptor subfamily 1 group D member 1 (Homo sapiens) (P20393 whole entry, looked up): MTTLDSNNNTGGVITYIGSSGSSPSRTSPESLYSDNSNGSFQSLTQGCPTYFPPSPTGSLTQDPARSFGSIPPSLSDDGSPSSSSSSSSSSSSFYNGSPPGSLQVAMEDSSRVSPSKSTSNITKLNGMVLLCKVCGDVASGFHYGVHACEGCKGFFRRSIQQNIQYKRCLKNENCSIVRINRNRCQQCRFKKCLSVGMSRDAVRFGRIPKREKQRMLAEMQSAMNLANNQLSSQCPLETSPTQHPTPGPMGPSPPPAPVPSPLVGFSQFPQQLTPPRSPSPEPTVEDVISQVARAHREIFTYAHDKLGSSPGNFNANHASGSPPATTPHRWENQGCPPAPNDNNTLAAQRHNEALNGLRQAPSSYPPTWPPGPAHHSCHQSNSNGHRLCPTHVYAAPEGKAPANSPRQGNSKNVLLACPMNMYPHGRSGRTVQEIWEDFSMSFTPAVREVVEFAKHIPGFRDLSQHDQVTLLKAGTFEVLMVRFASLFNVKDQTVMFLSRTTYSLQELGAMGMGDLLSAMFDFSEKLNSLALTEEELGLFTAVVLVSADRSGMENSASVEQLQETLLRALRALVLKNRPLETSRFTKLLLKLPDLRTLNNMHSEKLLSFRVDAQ
With `CCOCCc1c(O)[nH]c(=S)[nH]c1=O` the activity was -0.86% (inactive).
For `CCN(CC)C(=O)[C@@H]1C=C2c3cccc4[nH]c(Br)c(c34)C[C@H]2N(C)C1`, the activity was -1.01% (inactive).
For `CCC(C)C(=O)O[C@H]1[C@H](O)C2C(CN3CC(C)CCC3[C@@]2(C)O)C2C[C@]34O[C@]5(O)C(OC(=O)C(C)(O)CC)CC[C@@]3(C)C5[C@H](OC(C)=O)[C@@H](OC(C)=O)C4[C@@]21O` (stereo not given in full), the activity was -4.52% (inactive).
For `COC(=O)CN(CCCl)P1(=O)OCCCN1CCCl` (stereo not given), the activity was 15.9% (active).
`O=C1N=c2ccccc2=C/C1=C\c1c(O)[nH]c(=S)[nH]c1=O` was tested, and the activity was -4.55% (inactive).
In the case of `COc1ccccc1N=Nc1c(O)[nH]c(=S)[nH]c1=O`, the activity was 28.1% (active).
With `CCOC(=O)C1=C(C)OC(N)=C(C(=O)OC)C12C(=O)Nc1ccc(Br)cc12` (stereo not given) the activity was 4.04% (inactive).
In the case of `c1ccc2sc(SNC3CCCCC3)nc2c1`, the activity was 6.27% (inactive).
With `C=CCNCCCCCCCCCC` (tested in a mixture with another compound) the activity was -9.67% (inactive).
For `CC(=O)O[C@H]1CC[C@@]2(C)C(=CCC3C2CC[C@]2(C)C(=O)CCC32)C1` (stereo not given in full), the activity was 2.71% (inactive).
